# Bioassay records: PubChem BioAssay, National Center for Advancing Translational Sciences (NCATS)
# Rows were chosen to be rich in hits. Some 11% of all compounds tested hit in one or more screens of this group.
# HPGD block: HPGD (human) dehydrogenase inhibition; P15428; purified HPGD, NADH fluorescence kinetic, PGE2 substrate; Potency, µM, for the others: top-dose activity change, negative = inhibition, actives largely listed as inhibitors; actives 4.3% (n = 150,000); AID 894; note: potency is the fitted concentration of half-maximal effect
# Target sequence (P15428 whole entry, looked up): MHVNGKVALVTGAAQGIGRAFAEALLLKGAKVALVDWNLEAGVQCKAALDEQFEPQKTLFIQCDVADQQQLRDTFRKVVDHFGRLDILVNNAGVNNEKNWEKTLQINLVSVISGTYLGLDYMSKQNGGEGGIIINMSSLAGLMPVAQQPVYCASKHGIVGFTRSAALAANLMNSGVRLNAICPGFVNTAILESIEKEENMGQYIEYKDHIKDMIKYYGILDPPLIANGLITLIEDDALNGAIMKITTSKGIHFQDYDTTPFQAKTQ
#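 20 nM HPGD preincubated 15 min at room temperature with compound in 50 mM Tris-HCl pH 8, 0.01% Tween 20. Started with 1 mM NAD+ and 30 uM prostaglandin E2; NADH fluorescence (360/450 nm) read 5 times over 30-s intervals, last minus first.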
# PNC inhibitor: inhibitors of perinucleolar compartment assembly; PC3M PTB-GFP, PNC prevalence imaging, 16 h; hits give low values; activity change (PNC), negative = inhibition, % at 10 µM; actives 3.1% (n = 140,000); AID 2417;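 active = readout at or below -70, meaning at least 70% loss of cells showing the perinucleolar compartment, a nuclear body marking cancer cells; inconclusive = readout between -30 and a set limit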;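 note: plate controls were DMSO wells for no effect and camptothecin positive control wells for full effect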
#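 Read-out is percentage of cells bearing a perinucleolar compartment, from automated 20x imaging of fixed, Hoechst-stained PC3M PTB-GFP cells. Cells were seeded 4 h, then exposed 16 h to compound (23 nl of library stock) in duplicate plates.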
# KDM4E inh: JMJD2E (human) inhibition; B2RXH2; Potency, µM (highest dose often 57.1 µM), inactives show at the highest dose activity change, negative = inhibition, usual class: inhibitors; AID 2147; actives 1.6% (n = 230,000); JMJD2E catalytic domain, FDH-coupled NADH fluorescence (FDH is formaldehyde dehydrogenase);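 note: potency is the fitted concentration of half-maximal effect; 0% = wells with enzyme and -100% = buffer wells without enzyme; nearly all actives have a fitted effect of over 50% in size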
# Target sequence (B2RXH2 1-337 limits assumed): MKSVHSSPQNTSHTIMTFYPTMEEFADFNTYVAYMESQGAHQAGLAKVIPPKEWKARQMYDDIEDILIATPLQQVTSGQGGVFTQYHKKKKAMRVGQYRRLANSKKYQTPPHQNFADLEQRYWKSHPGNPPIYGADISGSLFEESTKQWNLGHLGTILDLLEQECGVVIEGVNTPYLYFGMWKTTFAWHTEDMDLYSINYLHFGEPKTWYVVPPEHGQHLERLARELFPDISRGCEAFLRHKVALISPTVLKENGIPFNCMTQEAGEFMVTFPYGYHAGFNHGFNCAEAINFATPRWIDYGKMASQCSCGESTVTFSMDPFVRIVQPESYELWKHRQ
# ALDH1A1 inh: ALDH1A1 (human) enzyme inhibition; P00352; Purified ALDH1A1, NADH fluorescence, propionaldehyde substrate; Potency, µM (series often up to 75.3 µM), inactives show at the top dose activity, negative = inhibition, most hits filed as inhibitors; actives 7.3% (n = 220,000);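 note: potency is the fitted concentration of half-maximal effect; plate controls were no enzyme wells and a reference inhibitor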
# * marks the source's active call; other numbers are inactive results; ? = inconclusive; / = not tested or not shown; [ ] = another dose, or the depositor's remark. Unless noted, calls come from the whole dose curve; as a rule, active = well fitted inhibition curve with a large enough effect (not every such curve was filed as active); inconclusive = small, poorly fitted or top-dose-only effect, or another doubt; inactive = no such curve, though single readings can be large or run the other way. Unless noted, % is set by controls: 0 for no effect and ±100 for the full control effect.
SMILES,HPGD block,PNC inhibitor,KDM4E inh,ALDH1A1 inh
COC(=O)C1=COC(C)C2CN3CCc4c([nH]c5ccccc45)C3CC12 (centres undefined),/,-3,2%,9%
COC(=O)C1=C(C)N(Cc2ccccc2)[C@]23O[C@](C(=O)OC)(C(=O)N2C1c1ccccc1)C1CCOC(=O)C13 (some centres undefined),/,/,/,12%[13.5 µM]
O[C@@H](c1ccccc1)C1CCN(CCc2ccccc2)CC1,0%,/,?,-3%
N/C(Cc1nc2ccccc2s1)=N\O,/,/,-26%,/
Cc1cc(S(=O)(=O)NC2CCCCC2)ccc1OCC(=O)NCc1ccccn1,16µM*,36,-1%,?
CC(C)Oc1ccc(CNC(=O)CC(c2ccccc2)c2cc(Cl)ccc2O)cc1 (centres undefined),-20%,71,-5%,-1%
CCC(C)(C)n1nnnc1CN1CCC(NC(=O)c2ccc(Br)cc2)CC1,-13%,?,6%,5µM*
CC(C)N(C(=S)NCc1ccccc1)c1ccccc1,/,/,4%,?
Cc1sc(NC(=S)NC(=O)C(C)(C)C)c(C(N)=O)c1C,?,14,3%,7.9µM*
CNC(=S)Nc1cc(C(=O)N2CCCC2)ccc1N1CCCC1,/,/,-5%,-9%
Cc1cccc(-n2c(C)cc(C(=S)N3CCOCC3)c2C)c1C,/,/,6%,?
COC(=O)C1=C(C)OC(N)=C(C#N)C1c1ccc(OC)c(CSc2ccccn2)c1 (centres undefined),-18%,-87*,-4%,?
COc1ccc2cc(C(c3nnnn3C3CCCC3)N3CCc4ccccc4C3)c(=O)[nH]c2c1 (centres undefined),?,1,?,18µM*
O=C1Nc2ccc(NS(=O)(=O)c3cccs3)c3cccc1c23,-16%,-25,12%,16µM*
Cc1ccc(NC(=O)COC(=O)C(NS(=O)(=O)c2ccc(Cl)cc2)C(C)O)c(Br)c1 (centres undefined),1%,?,7%,3.5µM*
CCN1C(=O)CC(NCc2ccc(S(N)(=O)=O)cc2)C1=O (centres undefined),/,/,4%,/
CCOC(=O)/C=C/C(=O)Nc1ccc(S(=O)(=O)N(C)c2ccccc2)cc1,/,/,-1%,25µM*
Cn1c(Cl)cnc1C1CC(=O)c2cc(Cl)ccc2O1 (centres undefined),?,-112*,-30%,18µM*
COC(=O)c1ccc(NC2CC(=O)N(c3ccccc3C)C2=O)cc1 (centres undefined),-17%,18,3%,13µM*
COc1ccccc1NC(=O)N1c2ccc(F)cc2CCC1C (centres undefined),-5%,11,?,22µM*
NNC(=O)CCc1nc2ccccc2[nH]1,/,/,58%,7%
CC(C)NC(=O)CSc1nncn1-c1ccccc1,-6%,-97*,2%,3%
Nc1ccccc1S(=O)(=O)C(F)F,/,/,7%,/
COc1cc(CN2CCNC(=O)C2CC(=O)N2CCc3ccccc3C2)cc(OC)c1 (centres undefined),/,/,?,25µM*
O=C(CSc1n[nH]c(-c2cccs2)n1)N1CCCc2ccccc21,6.3µM*,4,-2%,-3%
SMILES,HPGD block,PNC inhibitor,KDM4E inh,ALDH1A1 inh
CCOC(=O)C1=C(C)Nc2ccccc2N=C1NC(=O)Cc1ccc(OC)cc1,-11%,2,-3%,-10%
CCS(=O)(=O)Nc1ccc(C(=O)OC)cc1,14µM*,0,2%,-1%
CCNC(=S)N1CCN(CCN=CC2=C(O)CC(c3ccco3)CC2=O)CC1 (centres undefined),-7%,-3,4%,-12%
Cc1c(NC(=O)c2ccc3c(c2)C(=O)N(Cc2ccco2)C3=O)cccc1C(=O)O,/,/,2%,?
COc1ccc(C[C@@H]2CN3C(=NC[C@@H]3C)N2C[C@H](C)NC(=O)CCC2CCCCC2)cc1,/,/,7%,7.1µM*
C=CCn1c(CNc2ccccc2)nnc1SCC(=O)N/N=C/c1ccccc1O,-19%,36,14µM*,?
O=[N+]([O-])c1ccc(N=Nc2ccc(O)cc2O)cc1,-19%,4,-5%,10µM*
CC(C)(C)C(O)(CC#CCN1CCCC1)c1ccccc1 (centres undefined),/,/,-16%,-5%
COc1cccc([C@@H]2Oc3ccc(OC)cc3C(=O)[C@H]2OC(=O)N[C@H]2CCCc3ccccc32)c1,-28%,/,?,?
N#CC1=C(N)OC(c2ccccc2)=C(C#N)C1c1ccc2c(c1)OCO2 (centres undefined),14µM*,1,-15%,1µM*
COC(=O)C1=C(O)/C(=C\c2ccc(CNS(=O)(=O)c3ccc(Cl)cc3)o2)N=C1C,-10%,-10,-6%,-8%
CCOC(=O)CN(Cc1ccccc1)S(=O)(=O)c1ccc(NC(C)=O)cc1,-20%,?,-5%,5.6µM*
Cc1ccc2cc3cc(C(=O)NCCN4CCOCC4)oc3nc2c1,?,-100*,?,?
Cc1ccc(NC(=S)C2=C(O)c3ccccc3N(C)S2(=O)=O)cc1,-20%,-18,-16%,?
CC1Cc2ccccc2N1C(=O)COC(=O)Cn1nnc(-c2ccccc2)n1 (centres undefined),-24%,-19,-4%,0.71µM*
Oc1ccc(-c2nc3cnccn3c2Nc2ccc3c(c2)OCCO3)cc1,11µM*,-19,0%,40µM*
NNc1nncc2ccccc12,-18%,/,20µM*,11%
COC(=O)CC1C(=O)NCCN1C(=S)Nc1ccccc1 (centres undefined),-14%,90,?,-8%
Cc1cc(Cl)ccc1NC(=O)CCC(=O)O,4%,-84*,2%,2%
O=C(CNC(=O)c1ccc(Br)o1)OCC(=O)c1cccc([N+](=O)[O-])c1,/,/,-5%,-8%
COc1ccccc1OCC(=O)NNC(=S)NC(=O)c1ccco1,-18%,?,?,28µM*
Cc1ncc(CSC(=N)N)n1Cc1ccccc1,-9%,/,/,17%[13.5 µM]
O=C(COC(=O)CCC(=O)c1ccc(Cl)cc1)NCCc1ccccc1,/,/,2%,2%
O=C(Nc1nnc(-c2ccncc2)o1)c1cccc(N2C(=O)CCC2=O)c1,/,/,?,-6%
Clc1ccc(OCCSc2nnnn2C2CCCCC2)cc1,-12%,?,5%,?
SMILES,HPGD block,PNC inhibitor,KDM4E inh,ALDH1A1 inh
COC(=O)c1ccccc1NC(=O)CSc1ncccn1,/,/,-25%,/
O=c1[nH][nH]cc1C=NCc1cccc(C(F)(F)F)c1,/,/,6%,5%
CC(=O)NC(NC(C)=O)c1ccc(Br)cc1,-7%,36,3%,9%
O=C(c1ccc(Cc2nc3ccccc3[nH]2)cc1)N1CCOCC1,-7%,/,/,-5%
CCOc1ccc(CC(=O)NCC2(N3CCCCC3)CCCCC2)cc1,/,/,-7%,13%
NNC(=O)c1sccc1OCc1ccc(Cl)cc1Cl,/,/,5%,3.5µM*
NC(=S)N1CCCc2ccccc21,/,/,-7%,/
O=C(O)C1CC2(C1)CC(C(=O)O)C2 (centres undefined),-5%,/,/,8%[13.5 µM]
C=CCc1cccc(/C=N/NC(=O)CNc2cccc3ccccc23)c1O,-25%,-84*,4%,?
